# In the supplement of paper PMC6555819:
# What was measured:
# Assay in all cases: PBM binding z-score (relative to random genomic background probes); higher = stronger binding; sequences stand for … in GC…GCGATTGACAGCGTAGAATGAAGG
# [1] = test system: PPARg:RXRa IVT, anti-PPARg (NR concentration 270 nM, RXRa partner concentration 90 nM)
# Summary of the method: (§1)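 On custom Agilent 4×180K arrays, double-stranded probes with 34-nt variable regions carried direct-repeat seeds, single-nucleotide variants, half-site ablations or random human genomic background. Ligand-free nuclear receptor dimers were applied for 1 h, and binding was read with antibodies against each partner (one per run). Binding z-scores come from regression-normalized fluorescence, with the random background probes as reference.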
# [2] = test system: PPARg DBDmut:RXRa IVT, anti-PPARg (DBD mutation: PPARg1 K132A/R137A, NR concentration 270 nM, RXRa partner concentration 90 nM)
# Summary of the method: as §1
# [3] = test system: PPARg DBDmut IVT, anti-PPARg (DBD mutation: PPARg1 K132A/R137A, NR concentration 270 nM)
# Summary of the method: as §1
# [4] = test system: PPARg homodimer (NR concentration 180 nM)
# Summary of the method: as §1
# [5] = test system: PXR:RXRa (NR concentration 270 nM, RXRa partner concentration 90 nM)
# Summary of the method: as §1
# [6] = test system: PXR homodimer (NR concentration 270 nM)
# Summary of the method: as §1
# [7] = test system: RARa:RXR (NR concentration 270 nM, RXRa partner concentration 90 nM)
# Summary of the method: as §1
# [8] = test system: RARa homodimer (NR concentration 270 nM)
# Summary of the method: as §1
# [9] = test system: RARb:RXRa (NR concentration 270 nM, RXRa partner concentration 90 nM)
# Summary of the method: as §1
# [10] = test system: RARb homodimer (NR concentration 270 nM)
# Summary of the method: as §1
Sequence,PBM binding z-score [1],PBM binding z-score [2],PBM binding z-score [3],PBM binding z-score [4],PBM binding z-score [5],PBM binding z-score [6],PBM binding z-score [7],PBM binding z-score [8],PBM binding z-score [9],PBM binding z-score [10]
TATTCAGGGTCAAAGGCCAGAGTACGAATGTCGA,5.28,4.08,6.08,3.43,4.67,0.543,6.17,1.17,4.83,3.61
TCTATTAGTTGATTAGGGCAACCGAAACAGCGGA,1.84,0.572,0.488,1.34,0.609,0.491,1.03,1.33,0.953,0.738
CGTCCGAGGTCATAGGAGGTCAGTGAAGACAGAT,4.71,1.87,0.417,5.49,7.21,6.7,6.7,2.36,5.36,5.04
AGTCAAAGTTCAGGACGACGTAACGTAAAGCACG,1.54,0.437,-0.388,1.53,2.18,0.785,1.86,0.264,3.92,2.77
TAGCCTAGGTCATGCGGGCCAATATAGTGTCGGC,2.94,-0.152,-0.18,0.69,1.64,-0.334,2.13,-0.396,3.67,3.15
ACGCGGAGGACAAAGGTCAGAGCTACGCCAGTGA,3.08,-0.183,-0.911,2.67,3.88,0.273,5.05,0.759,4.48,4.11
TGTATGAGGTTAAAGATCAGGGAACGTGGCGTCG,1.99,0.959,0.628,1.78,2.38,0.249,3.55,1.35,2.49,1.35
ACTTACGGCTCAACGAGGTTATAGCACGCGTATA,0.0544,0.327,0.825,0.463,0.645,0.358,0.812,-0.139,0.165,0.526
CCTGCTAGGTCATGGTCAGCGAATCTACAGTATG,3.76,-0.0271,-0.639,2,1.18,-0.875,2.26,-0.334,4.09,3.29
CCTACTGGGCCAAAGAGGTCATTGATGCCGATAA,4.34,-0.355,-0.682,1.81,4.81,4.26,4.39,0.256,3.07,3.65
CCTTACGGGTCACTGACAGGTTATAGCGTTTGGA,3.67,-0.0392,-0.319,2.56,3.48,0.179,3.97,0.964,3.88,3.34
CGAACTAGGTCATCCAGGACCGTGAATACATTGA,8.09,1.32,0.732,1.83,1.34,-0.0905,1.84,0.294,3.6,2.57
AGTCAAACTTCAGGACGAGGTAACGTAAAGCACG,0.278,0.625,0.0207,0.24,-0.409,-0.112,0.165,0.202,0.545,0.304
TTGCCTAGGTCATTGGGCCAGTATAGTACGCATC,3.83,0.969,-0.224,0.621,1.67,-0.193,2.13,-0.65,3.79,2.92
TAGCCTAGGTCATTCAGGGGCCACTATAGAAAGC,3.19,0.203,-0.136,2.11,3.08,-0.109,4.13,0.262,4.11,3.28
TCGCCTAGGTCATGGGCCAGTATACCACGCGAAC,2.65,0.306,-0.587,1.21,1.7,-0.2,2.97,-0.243,3.97,3.12
GCATATAGGTAATACAAGGTCAAAGTCCGATTGT,4.1,0.883,0.92,1.97,4.93,2.12,4.47,1.17,2.92,3.79
CCTACTGGGCCAAAAAGTTCATTGATGCCGATAA,2.64,-1.13,-0.236,1.35,2.98,9.58,1.23,0.294,2.24,2.64
ATATGTAGGTTAAGCGTCATTCAGGTTGGTTCGC,7.49,1.71,1.99,1.04,0.685,-0.178,0.705,0.512,1.17,0.88

Sequence,PBM binding z-score [1],PBM binding z-score [2],PBM binding z-score [3],PBM binding z-score [4],PBM binding z-score [5],PBM binding z-score [6],PBM binding z-score [7],PBM binding z-score [8],PBM binding z-score [9],PBM binding z-score [10]
AGCGAAAGGTCGAGGTGAGTATAGAGAAAGGGAA,2.26,0.0948,0.386,1.75,2.52,0.259,3.19,0.743,4.03,2.64
TCTTGTAGATCAACAGGAGGTTAATAAAGATCGA,0.851,0.688,0.752,0.0813,0.776,-0.162,1.23,0.176,0.533,0.497
CACACTAGGTCACAGAGGTCAAAGTCCGTGCGTA,8.44,0.528,2.16,4.86,6.73,12,7.59,3.69,5.36,5.86
AGTCAAAGTGCATCTAGGTAACGTAAGATATGCT,2.46,0.878,0.653,0.197,0.516,0.154,0.595,-0.00454,1.53,0.456
GCTTACGGGTCCAAGGTTATAGCATGAATAGAAT,0.338,0.865,-0.558,0.0227,0.869,0.331,1.06,0.0844,0.932,0.871
CGAACTAGGTCGAGGACAGTGAATCTCCGCACGC,5,0.082,-0.0951,-0.11,-0.012,-0.207,0.419,-0.18,1.64,1.18
GCTAGTTGGTCAGTAAAAGGTGACACACCGGTCG,1.63,-1.22,-1.06,0.86,0.431,-0.523,1.07,0.0812,1.83,2.45
CCAACTGGGCCAAAAAGGTCATTGATGCCGATAA,3.89,-0.199,-0.68,2.84,4.6,3,4.65,1.31,3.94,4.36
TTACCAAGGTGAACGGTCGTTGATGCACGCCTTG,3.55,1.13,0.904,0.997,-0.0425,-0.818,0.693,-0.752,2.03,1.31
CCTTACGGGTCAAGGTTATAGCCCGGGTGGTACG,3.44,-0.234,-0.862,1.69,3.43,0.303,4.46,0.676,4.33,3.8
CGAACGAGGTCATTGACAGGACAGTGAATAGTAA,5.72,2.22,0.785,3.3,5.28,3.11,5.46,0.884,4.82,3.73
TGTCAACGTTCAAAGGTAACGTAAGTATCCACAC,1.78,0.941,0.758,0.252,0.578,-0.0241,1.36,0.107,1.46,1
TAGCCGAGGTCATTCAGGGGCCAGTATAGAAAGC,3.9,1.06,1.57,4.27,5.92,2.27,6.51,0.64,5.27,4.49
AGAATGAGGTTACCAAAGTTCAGGGAAACGCTTG,4.09,0.616,0.161,1.31,6.02,3.03,3.93,0.38,3.81,3.93
GGAACGAGGTCAAAGTTGATAGCATCTGTCGACG,6.45,0.31,1.24,2.56,5.91,2.54,6.93,0.429,5.18,4.02
TCTAGTTGGTCACGGAGGACACACACGACGGGTA,2.32,1.35,1.02,0.981,0.558,0.193,0.682,0.611,2.19,2.13
TATCAAAGTTCAAAGGTAACGTAAGTATCCACAC,2.37,1.61,1.66,2.55,5.83,4.87,6.67,2.48,5.07,3.91
CCTTACGGGTCCCTCCAGGTTATAGCATCGGAGT,-0.601,-1.12,-1.29,0.547,0.139,-0.00641,0.181,-0.487,0.0941,0.0845
CCTTACGGGTCACGAGGTTGTAGCACGACGAGCG,4.99,1.56,-0.374,3.19,3.92,-0.0862,5.55,0.412,4.42,3.53
